Here are results for twelve compounds from PubChem BioAssay.

Activity calls are given as the source filed them.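 How the source made its calls, unless noted: active means NADPH fluorescence slope more negative than the mean of all samples by about 3 SD, 99.7% confidence; inactive means the rest.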 Where a SMILES comes first, the peptide text is derived from it. The star is where a group is joined. Boc = CC(C)(C)OC(=O)*

Assay [1] in a line: inhibitors of TNFa-induced NFkB p65 translocation, primary screen, imaging, HUVEC, MLSMR starter and 10KST1 sets (AID 438;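 active means inhibition above 20% together with a positive visual image hit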;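 further: compound added about 3h40 before a 20 min TNFalpha stimulation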;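 on inhibition: signal is the nuclear over cytoplasmic p65 intensity ratio per well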). Conditions: HUVEC TNFa-induced p65 nuclear translocation; cell count: measured here: nuclei count (cytotoxicity indicator), at 2.08 µM; inhibition: at 2 µM, stronger effect = higher value, 0% TNFa-plus-vehicle, 100% no-TNFa wells.
Assay [2] can be described thus: reduction of polyQ htt aggregates in cells – imaging, exon1htt(103Q)mCFP cells, high-content imaging, primary screen (AID 483;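 active means visual image review flags a hit and inhibition of aggregation exceeds 20%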;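 further: compound exposure lasted 3 days before fixation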;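 on nuclei count: percent of the per-plate median nuclei count of sample wells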). The conditions noted are these: exon1htt(103Q)mCFP cell line, aggregate imaging, at 2 µM; inhibition of aggregation: stronger effect = higher value; nuclei count: measured here: cell count, toxicity.
Assay [3] can be described thus: endothelial E-selectin expression blockers – imaging, HUVEC, immunofluorescence, MLSMR starter and 10KST1 sets, primary screen (AID 487;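 active means visually confirmed hit in the image check and inhibition above 20%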;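 on inhibition: signal is fraction of cell area covered by stained E-selectin grains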;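 on nuclei count: 100% = median nuclei count of all wells on the same plate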). Conditions: HUVEC TNFalpha-induced E-selectin immunofluorescence imaging, at 2 µM; inhibition: stronger effect = higher value; nuclei count: measured here: cell number, toxicity.
The target of assay [4] is Voltage-gated potassium channel subunit beta-2 (Rattus norvegicus) (UniProt P62483). The assay can be described thus: inhibitors of rat Kvbeta2 reductase activity – biochemical, NADPH fluorescence, primary screen (AID 622;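 active means fluorescence slope higher than the sample average by over 3 SD, cut at about -0.22 in these data, passing the limit was not always enough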;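 further: slope of raw intensity against log time taken from 70 to 1610 s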). Conditions: recombinant KvBeta, 4-cyanobenzaldehyde reduction, at 10 µM, stronger effect = higher value.
Sequence of Voltage-gated potassium channel subunit beta-2 (Rattus norvegicus) (P62483 whole entry, looked up): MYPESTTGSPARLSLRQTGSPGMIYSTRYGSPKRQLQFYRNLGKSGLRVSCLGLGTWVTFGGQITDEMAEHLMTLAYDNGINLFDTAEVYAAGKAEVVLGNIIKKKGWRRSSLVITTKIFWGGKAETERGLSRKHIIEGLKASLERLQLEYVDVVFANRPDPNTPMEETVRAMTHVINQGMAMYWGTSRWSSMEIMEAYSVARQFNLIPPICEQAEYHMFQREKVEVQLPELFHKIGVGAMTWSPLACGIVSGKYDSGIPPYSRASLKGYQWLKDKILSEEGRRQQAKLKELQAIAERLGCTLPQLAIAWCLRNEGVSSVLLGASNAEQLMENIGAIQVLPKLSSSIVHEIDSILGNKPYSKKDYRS
Assay [5] has the same target. The assay can be described thus: enhancers of rat Kvbeta2 NADPH turnover – biochemical, NADPH fluorescence, primary screen (AID 623).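 Further: fluorescence intensity change per second fitted from 20 to 320 s.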 Conditions: Recombinant KvBeta, NADPH fluorescence decrease slope, 10 min; at 10 µM; stronger effect = lower value.
Assay [6] deals with Alpha-2C adrenergic receptor (Homo sapiens) (UniProt P18825). The assay can be described thus: compounds altering alpha2C-coupled GIRK flux – cell-based, HEK293 alpha2C/GIRK1/2, thallium flux, primary screen (AID 624;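 active means fluorescence slope after compound addition differing from the mean of all screened samples at 99.7% confidence, in either direction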;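 further: slope of fluorescence ratio to pre-addition baseline per second over 15 to 24 s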). Conditions: thallium flux BTC fluorescence, at 10 µM, actives lie on both sides.
Sequence of Alpha-2C adrenergic receptor (Homo sapiens) (P18825 whole entry, looked up): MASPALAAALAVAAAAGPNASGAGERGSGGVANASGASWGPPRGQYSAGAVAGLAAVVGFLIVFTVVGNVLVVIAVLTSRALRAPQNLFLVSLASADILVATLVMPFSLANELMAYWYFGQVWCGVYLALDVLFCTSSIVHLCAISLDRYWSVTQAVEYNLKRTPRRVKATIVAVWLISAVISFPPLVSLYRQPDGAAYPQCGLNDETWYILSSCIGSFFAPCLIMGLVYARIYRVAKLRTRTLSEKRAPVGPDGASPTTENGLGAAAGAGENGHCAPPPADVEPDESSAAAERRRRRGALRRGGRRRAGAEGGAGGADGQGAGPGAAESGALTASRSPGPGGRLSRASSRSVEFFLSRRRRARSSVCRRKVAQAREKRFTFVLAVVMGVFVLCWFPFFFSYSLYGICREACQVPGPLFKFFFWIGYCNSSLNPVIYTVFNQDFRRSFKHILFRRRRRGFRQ
The nature of assay [7]: blockers of RIG-like receptor reporter activation – cell-based, Sendai virus stimulus, luciferase, 10K MLSCN set, TLR/RLR signaling modifier project, primary screen (AID 602276;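 active means inhibition at or above 50% at 10 µM; inactive means inhibition below 50%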;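 further: firefly luciferase from ISG56 promoter only with Renilla not read in this screen; 0% = Sendai virus plus DMSO and 100% = medium plus DMSO without virus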). The conditions noted are these: HEK293 RL24 IRF3 luciferase reporter, at 10 µM, stronger effect = higher value.
Assay [8] in a line: TLR3 IRF3 reporter activation blockers – cell-based, poly I:C stimulus, luciferase, 10K MLSCN set, primary screen (AID 602277;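 active means inhibition of the reporter signal at or above 50%; inactive means inhibition below 50%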). Conditions: HEK293-TLR3 RL24 IRF3 luciferase reporter, at 10 µM, stronger effect = higher value.

A word on the inhibition: it is the drop in the measured response relative to a control, in per cent. For the compound `CCN1CCN(c2nc3c(c(=O)[nH]c(=O)n3C)n2CCSc2nc3ccccc3s2)CC1`, the cell count in assay [1] was determined as 638. The inhibition in assay [1] was -11.8% (inactive); in assay [3], -45.2% (inactive); in assay [7] it was 12.2% (inactive); in assay [8] it was 23.6% (inactive). Also, the inhibition of aggregation in assay [2] is -2.9% (inactive). For the same compound, the nuclei count in assay [2] was 111%; in assay [3], 113%. Moreover, in assay [4], the fluorescence slope was -0.431 (inactive). Also, the NADPH fluorescence slope in assay [5] was -2.8e-05 (inactive). For the same compound, the slope in assay [6] was 0.00469 (inactive).

Consider `Cc1coc2cc3oc(=O)c4c(c3cc12)CCC4`, for which, in assay [1], the cell count worked out at 714. For the same compound, the inhibition in assay [1] was 6.7% (inactive); in assay [3] it was -48.2% (inactive); in assay [7] it was -1.57% (inactive); in assay [8], -5.8% (inactive). In addition, in assay [2], the inhibition of aggregation is -13.1% (inactive). Moreover, the nuclei count in assay [2] was 59.7%; in assay [3] it was 135%. For the same compound, the fluorescence slope in assay [4] is -0.566 (inactive). Besides, the NADPH fluorescence slope in assay [5] is -1.8e-05 (inactive). Also, the slope in assay [6] was 0.00717 (inactive).

As to `CC(C)(C)OC(=O)N1CCCC1C(=O)NC(Cc1ccccc1)C(=O)O` (stereo not drawn) (Boc-Pro-Phe-OH; configuration not given here), the cell count in assay [1] stood at 431. Besides, the inhibition in assay [1] is 1% (inactive); in assay [3] it was 21.6% (inactive); in assay [7] it was 12.2% (inactive); in assay [8] it was 17.2% (inactive). In assay [2], the inhibition of aggregation was 4.3% (inactive). The nuclei count came out at 99.5% in assay [2] and 101% in assay [3]. Besides, the fluorescence slope in assay [4] was -0.607 (inactive). Moreover, in assay [5], the NADPH fluorescence slope was 1.1e-05 (inactive). Also, in assay [6], the slope was 0.00669 (inactive).

For `CCOc1ccc(Cn2nnc(C(=O)NCc3ccc(OC)cc3)c2N)cc1`, the cell count in assay [1] turned out to be 509. Further, the inhibition in assay [1] was -1.3% (inactive); in assay [3], -22.4% (inactive); in assay [7], 17.5% (inactive); in assay [8], 30.1% (inactive). Further, the inhibition of aggregation in assay [2] was 15.4% (inactive). The values for the nuclei count in assay [2] and in assay [3] were 72.5% and 100%, respectively. Further, the fluorescence slope in assay [4] is -0.536 (inactive). Besides, the NADPH fluorescence slope in assay [5] was -2.2e-06 (inactive). Also, the slope in assay [6] was 0.00681 (inactive).

For the compound `CCCn1c(O)c(CN2CCCC(C)C2)c(C)c(C#N)c1=O` (configuration not stated), the cell count in assay [1] was determined as 673. Moreover, the inhibition in assay [1] is -16.4% (inactive); in assay [3] it was -59.7% (inactive); in assay [7], 13.3% (inactive); in assay [8], 22.1% (inactive). In addition, in assay [2], the inhibition of aggregation was 2.6% (inactive). Also, the nuclei count in assay [2] was determined as 91.2%; in assay [3] it was 113%. Further, the fluorescence slope in assay [4] was -0.472 (inactive). Moreover, the NADPH fluorescence slope in assay [5] is -2.9e-05 (inactive). For the same compound, the slope in assay [6] is 0.00503 (inactive).

In the case of `Cc1ccc(S(=O)(=O)Cc2ccc(C(=O)N3CCN(Cc4ccccc4)CC3)o2)cc1`, the cell count in assay [1] came to 760. The inhibition in assay [1] was -9.8% (inactive); in assay [3], -76.2% (inactive); in assay [7], 10.7% (inactive); in assay [8] it was 37.2% (inactive). For the same compound, the inhibition of aggregation in assay [2] was -10.9% (inactive). Also, the nuclei count in assay [2] worked out at 101%; in assay [3] it was 118%. The fluorescence slope in assay [4] is -0.569 (inactive). In assay [5], the NADPH fluorescence slope is -1.3e-05 (inactive). In assay [6], the slope was 0.00635 (inactive).

Regarding `O=C(NC1CCN(Cc2nnnn2CCc2ccccc2)CC1)c1ccccc1F`, in assay [1], the cell count was 744. For the same compound, the inhibition is 0% (inactive) in assay [1], -44.2% (inactive) in assay [3], 11.5% (inactive) in assay [7] and 27.2% (inactive) in assay [8]. In assay [2], the inhibition of aggregation is -8.8% (inactive). In addition, the nuclei count in assay [2] came to 99.7%; in assay [3] it was 116%. Further, the fluorescence slope in assay [4] was -0.295 (inactive). The NADPH fluorescence slope in assay [5] was -3.3e-06 (inactive). The slope in assay [6] was 0.00487 (inactive).

`COc1ccc(OCCN2C(=O)NC(C)(c3ccc(C)cc3)C2=O)cc1` (configuration not stated): the cell count in assay [1] is 391. The inhibition in assay [1] was -14.7% (inactive); in assay [3] it was -84.6% (inactive); in assay [7], 12.5% (inactive); in assay [8], 5.61% (inactive). Further, the inhibition of aggregation in assay [2] is -4.1% (inactive). Besides, the nuclei count in assay [2] was 108%; in assay [3], 138%. Besides, the fluorescence slope in assay [4] is -0.496 (inactive). In assay [5], the NADPH fluorescence slope is -6.9e-05 (inactive). For the same compound, the slope in assay [6] is 0.00469 (inactive).

For `C=CCSc1nc2sc(C)c(C)c2c(=O)[nH]1`, the cell count in assay [1] turned out to be 589. In addition, the inhibition in assay [1] is 1.4% (inactive); in assay [3] it was 3.2% (inactive); in assay [7], -11.3% (inactive); in assay [8], -3.55% (inactive). For the same compound, the inhibition of aggregation in assay [2] was 10.2% (inactive). In addition, the nuclei count in assay [2] worked out at 111%; in assay [3], 107%. Further, in assay [4], the fluorescence slope is -0.563 (inactive). Further, the NADPH fluorescence slope in assay [5] is -9.3e-06 (inactive). Also, the slope in assay [6] is 0.00785 (inactive).

As for `CCNc1ccc(C(=O)OCC)cc1NC(=O)c1cc(S(=O)(=O)N2CCOCC2)ccc1C`, the cell count in assay [1] was 772. Moreover, the inhibition in assay [1] is 7.3% (inactive); in assay [3] it was -81.9% (inactive); in assay [7], -4.65% (inactive); in assay [8], -25.5% (inactive). The inhibition of aggregation in assay [2] was 31.2% (inactive). Further, the nuclei count in assay [2] was 93.3%; in assay [3] it was 114%. Besides, in assay [4], the fluorescence slope is -0.551 (inactive). The NADPH fluorescence slope in assay [5] was 4.9e-05 (inactive). Further, the slope in assay [6] was 0.00574 (inactive).

For `CC(NC(=O)c1noc2c1CCCCC2)c1ccccc1` (configuration not stated), in assay [1], the cell count was found to be 936. Also, the inhibition was 6.9% (inactive) in assay [1], -24.9% (inactive) in assay [3], -24.9% (inactive) in assay [7] and -53.9% (inactive) in assay [8]. Moreover, the inhibition of aggregation in assay [2] was -5% (inactive). The nuclei count was determined as 154% in assay [2] and 126% in assay [3]. Further, the fluorescence slope in assay [4] was -0.618 (inactive). In addition, in assay [5], the NADPH fluorescence slope is -3.4e-05 (inactive). The slope in assay [6] is 0.00631 (inactive).

As for `COc1cccc(-c2cc(C(F)(F)F)n3ncc(C(=O)O)c3n2)c1`, the cell count in assay [1] was 382. Also, the inhibition in assay [1] was -2.6% (inactive); in assay [3], -22.3% (inactive); in assay [7] it was 11% (inactive); in assay [8], 20.4% (inactive). The inhibition of aggregation in assay [2] is 13.4% (inactive). Further, the values for the nuclei count in assay [2] and in assay [3] were 94.7% and 73.7%, respectively. In addition, the fluorescence slope in assay [4] is -0.576 (inactive). The NADPH fluorescence slope in assay [5] is -5.3e-05 (inactive). Besides, in assay [6], the slope was 0.00328 (inactive).
